# Measurements taken from PubChem BioAssay (NCATS).
# Values joined by “and” are separate entries in the source; they are usually repeats but may differ in a detail not shown here. Equal entries are not always repeated. Inconclusive results are not listed. Entries that show only a call come without a potency. Active and inactive are the calls of the source. Unless noted, the call rests on the fitted dose curve; in most records, active means well fitted curve in the direction sought with a large enough effect; inconclusive means small, poorly fitted or top-dose-only effect, or another doubt; inactive means no such curve, though single readings can be large; an effect the other way counts as inactive or inconclusive. Square brackets hold non-standard residues; d marks the D form. Peptide text beside a SMILES is read from it. ξ: configuration not given here. d(hArg(Et2)) = CCN=C(NCC)NCCCC[C@@H](N)C(=O)O; hArg(Et2) = CCN=C(NCC)NCCCC[C@H](N)C(=O)O; Phe(4-Cl) = N[C@@H](Cc1ccc(Cl)cc1)C(=O)O; ξ2Nal = NC(Cc1ccc2ccccc2c1)C(=O)O; 3Pal = N[C@@H](Cc1cccnc1)C(=O)O; ξP = O=C(O)C1CCCN1
# What was measured:
# [1] = target: Glutathione peroxidase 1 (Homo sapiens) (UniProt P07203); experiment: Primary qHTS Assay for Inhibitors of Recombinant Selenoprotein Glutathione Peroxidase 1 (GPX1) (AID 1845191); further: nearly all actives have a fitted effect of over 65% in size
# Glutathione peroxidase 1 (Homo sapiens), sequence (P07203 whole entry, looked up): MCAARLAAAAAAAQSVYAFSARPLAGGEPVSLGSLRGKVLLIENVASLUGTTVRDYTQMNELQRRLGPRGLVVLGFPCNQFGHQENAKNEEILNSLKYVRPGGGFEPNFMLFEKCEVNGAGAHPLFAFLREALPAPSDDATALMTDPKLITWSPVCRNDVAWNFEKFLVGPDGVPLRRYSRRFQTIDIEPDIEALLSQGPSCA
# Summary of the method: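 Recombinant GPX1 (10 nM final) was preincubated with compound for 30 min at room temperature, then reacted with 1 mM GSH, 0.5 mM CHP, 0.5 mM NADPH and 100 nM glutathione reductase; NADPH fluorescence (340/450 nm) was read at 0 and 15 min.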
# [2] = target: Lysosomal acid glucosylceramidase (Homo sapiens) (UniProt P04062); experiment: Glucocerebrosidase-p2 (AID 348; in the data active means potency below about 10 µM; further: potency means the concentration at half of the fitted maximal effect); details: purified GBA, blue fluorogenic substrate, 40 min
# Lysosomal acid glucosylceramidase (Homo sapiens), sequence (P04062 whole entry, looked up): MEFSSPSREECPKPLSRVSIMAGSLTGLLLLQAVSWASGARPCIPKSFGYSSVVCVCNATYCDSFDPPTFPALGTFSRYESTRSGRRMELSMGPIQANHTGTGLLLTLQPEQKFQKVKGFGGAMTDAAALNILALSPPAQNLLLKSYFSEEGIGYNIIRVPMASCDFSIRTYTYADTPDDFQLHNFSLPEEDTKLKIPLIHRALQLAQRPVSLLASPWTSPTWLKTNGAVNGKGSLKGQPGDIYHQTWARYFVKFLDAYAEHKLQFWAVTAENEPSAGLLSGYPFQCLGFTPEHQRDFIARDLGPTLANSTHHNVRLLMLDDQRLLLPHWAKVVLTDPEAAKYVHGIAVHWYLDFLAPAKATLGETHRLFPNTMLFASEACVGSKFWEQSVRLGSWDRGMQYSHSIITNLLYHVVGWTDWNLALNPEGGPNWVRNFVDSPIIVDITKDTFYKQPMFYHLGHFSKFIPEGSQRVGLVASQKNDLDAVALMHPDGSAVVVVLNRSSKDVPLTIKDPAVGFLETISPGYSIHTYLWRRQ
# Summary of the method: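 Compounds titrated from 0.6 nM upwards against 0.2 nM enzyme in pH 5.9 citric acid/KH2PO4, taurocholate, tween-20; blue fluorogenic substrate 80 uM, 40 min room temperature, stopped and read Ex 365/Em 440 for AC50.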
# [3] = AP1 Signaling Pathway (AID 357; active means well fitted curve in either direction with a large enough effect, not every such curve was filed as active;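 further: ME-180 reporter cells stimulated with EGF at its EC50 level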); details: ME-180 AP-1-bla reporter, EGF-induced, beta-lactamase ratio, 5 h; at 7.69 µM (top of the series) unless noted
# Summary of the method: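 In this screen, ME-180 cells in Opti-MEM with 0.5% dialyzed FBS received EC50 EGF and compound titrations for 5 h. AP-1 reporter beta-lactamase was detected via CCF4 ratio, giving AC50 for positive and negative modulators.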
# [4] = target: Cytochrome P450 1A2 (Homo sapiens) (UniProt P05177); experiment: p450-cyp1a2 (AID 410; calls by dose curve; further: potency means the concentration at half of the fitted maximal effect)
# Cytochrome P450 1A2 (Homo sapiens), sequence (P05177 whole entry, looked up): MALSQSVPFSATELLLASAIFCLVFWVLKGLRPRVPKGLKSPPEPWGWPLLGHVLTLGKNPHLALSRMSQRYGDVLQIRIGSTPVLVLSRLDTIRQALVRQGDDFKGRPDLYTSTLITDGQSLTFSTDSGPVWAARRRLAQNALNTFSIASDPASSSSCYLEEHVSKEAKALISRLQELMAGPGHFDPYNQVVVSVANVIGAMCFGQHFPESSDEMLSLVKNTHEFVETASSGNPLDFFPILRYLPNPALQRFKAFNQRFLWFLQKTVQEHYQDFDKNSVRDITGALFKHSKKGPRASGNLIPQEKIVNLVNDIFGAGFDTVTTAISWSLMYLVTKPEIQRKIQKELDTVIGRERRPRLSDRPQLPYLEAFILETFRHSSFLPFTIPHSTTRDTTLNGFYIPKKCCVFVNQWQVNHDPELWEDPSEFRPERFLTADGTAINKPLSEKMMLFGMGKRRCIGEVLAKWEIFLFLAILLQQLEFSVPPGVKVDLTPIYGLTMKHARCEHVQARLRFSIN
# Summary of the method: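 20nM CYP1A2 with 100uM Luciferin-ME (at Km) in 100mM KPO4; compound preincubated 10 min, NADPH regeneration added, 60 min at room temperature. Luciferin quantified by luminescence after detection reagent; normalized to 57 uM furafylline.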
# [5] = Stat Signaling Pathway (AID 446; active means well fitted curve in either direction with a large enough effect, not every such curve was filed as active;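 further: ME-180 cervical cancer cells given 40 pM IL-6 alongside compound; SIE-controlled beta-lactamase reporter measured as 460/530 nm FRET emission ratio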)
# Summary of the method: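 ME-180 cells carrying a SIE-driven beta-lactamase reporter are stimulated with 40 pM IL-6 for 5 h at 37C in the presence of compound. The 460/530 nm FRET substrate ratio is read after 2.5 h at RT. Data are normalised to 300 pM IL-6 and to 125 nM JAK inhibitor controls.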
# [6] = target: Glucocorticoid receptor (Homo sapiens) (UniProt P04150); experiment: GR-EFC Redistribution (AID 451; calls by dose curve; further: potency means the concentration at half of the fitted maximal effect); details: CHO-K1 GR-EFC translocation, beta-gal luminescence, 2 h
# Glucocorticoid receptor (Homo sapiens), sequence (P04150 whole entry, looked up, the tested form may be a part): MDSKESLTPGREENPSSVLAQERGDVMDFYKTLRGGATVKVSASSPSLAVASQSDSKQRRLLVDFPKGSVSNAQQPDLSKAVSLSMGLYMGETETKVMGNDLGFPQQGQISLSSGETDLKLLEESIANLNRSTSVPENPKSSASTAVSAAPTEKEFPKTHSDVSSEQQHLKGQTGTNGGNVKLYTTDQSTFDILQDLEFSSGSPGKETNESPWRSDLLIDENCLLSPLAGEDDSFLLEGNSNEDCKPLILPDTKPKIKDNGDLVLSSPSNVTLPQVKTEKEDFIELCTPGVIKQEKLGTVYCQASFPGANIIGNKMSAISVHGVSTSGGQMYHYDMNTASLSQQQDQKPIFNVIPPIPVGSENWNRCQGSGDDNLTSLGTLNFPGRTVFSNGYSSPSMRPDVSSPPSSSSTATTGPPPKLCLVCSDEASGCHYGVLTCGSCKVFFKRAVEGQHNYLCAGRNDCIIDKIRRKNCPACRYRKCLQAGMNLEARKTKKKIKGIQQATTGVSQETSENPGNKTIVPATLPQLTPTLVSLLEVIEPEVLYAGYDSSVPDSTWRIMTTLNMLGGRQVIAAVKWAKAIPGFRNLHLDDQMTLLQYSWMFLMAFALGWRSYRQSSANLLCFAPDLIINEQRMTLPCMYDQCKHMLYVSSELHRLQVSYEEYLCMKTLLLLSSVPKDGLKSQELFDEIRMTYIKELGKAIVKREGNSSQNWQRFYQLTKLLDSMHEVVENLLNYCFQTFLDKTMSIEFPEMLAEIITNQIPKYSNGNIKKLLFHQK
# Summary of the method: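 CHO-K1 cells stably expressing nuclear-localized β-gal enzyme acceptor and GR fused C-terminally to the enzyme donor fragment; ligand-driven nuclear translocation restores β-gal by complementation. Compounds titrated up to 46 uM final, 2 h at 37 °C; luminescence read.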
# [7] = target: Cytochrome P450 3A4 (Homo sapiens) (UniProt P08684); experiment: qHTS Assay for Inhibitors and Substrates of Cytochrome P450 3A4 (AID 884); further: nearly all actives have a fitted effect of over 50% in size; further: potency means the concentration at half of the fitted maximal effect
# Cytochrome P450 3A4 (Homo sapiens), sequence (P08684 whole entry, looked up): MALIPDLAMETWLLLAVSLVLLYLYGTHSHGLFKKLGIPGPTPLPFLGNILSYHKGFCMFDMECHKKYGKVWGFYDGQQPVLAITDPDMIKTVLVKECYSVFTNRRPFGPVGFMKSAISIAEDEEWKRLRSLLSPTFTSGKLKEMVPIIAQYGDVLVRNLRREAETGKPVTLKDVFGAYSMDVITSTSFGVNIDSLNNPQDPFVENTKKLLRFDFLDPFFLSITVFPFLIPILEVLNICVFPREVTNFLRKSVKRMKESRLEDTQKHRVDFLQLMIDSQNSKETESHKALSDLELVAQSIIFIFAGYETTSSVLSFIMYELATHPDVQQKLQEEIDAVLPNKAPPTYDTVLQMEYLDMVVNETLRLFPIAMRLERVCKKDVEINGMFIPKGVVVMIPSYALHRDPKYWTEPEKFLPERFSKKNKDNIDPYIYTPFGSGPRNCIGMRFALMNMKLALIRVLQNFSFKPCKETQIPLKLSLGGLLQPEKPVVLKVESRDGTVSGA
# Summary of the method: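 20 nM human CYP3A4 with 25 uM Luciferin-PPXE (at KM) in 200 mM KPO4, preincubated 10 min with compound; NADPH regeneration started a 60 min RT reaction. Luciferin detected by luminescence, normalized to 57 uM ketoconazole as full inhibition.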
# [8] = target: Cytochrome P450 3A4 (Homo sapiens) (UniProt P08684); experiment: qHTS Assay for Activators of Cytochrome P450 3A4 (AID 885); further: nearly all actives have a fitted effect of over 65% in size
# Summary of the method: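 Human CYP3A4 (20 nM) with Luciferin-PPXE at 25 uM (its KM) in 200 mM KPO4; 10 min compound preincubation, then NADPH regeneration and 60 min reaction at RT. Luciferin read by luminescence; normalized to 57 uM ketoconazole full inhibition.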
# [9] = target: Dual specificity protein kinase CLK4 (Homo sapiens) (UniProt Q9HAZ1); experiment: qHTS Assay for Inhibitors of CDC-like Kinase 4 (ADP-FP Assay) (AID 1795);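 further: recombinant human CLK4 phosphorylating RS repeat peptide at 1 µM ATP; nearly all actives have a fitted effect of over 60% in size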
# Dual specificity protein kinase CLK4 (Homo sapiens), sequence (Q9HAZ1 whole entry, looked up): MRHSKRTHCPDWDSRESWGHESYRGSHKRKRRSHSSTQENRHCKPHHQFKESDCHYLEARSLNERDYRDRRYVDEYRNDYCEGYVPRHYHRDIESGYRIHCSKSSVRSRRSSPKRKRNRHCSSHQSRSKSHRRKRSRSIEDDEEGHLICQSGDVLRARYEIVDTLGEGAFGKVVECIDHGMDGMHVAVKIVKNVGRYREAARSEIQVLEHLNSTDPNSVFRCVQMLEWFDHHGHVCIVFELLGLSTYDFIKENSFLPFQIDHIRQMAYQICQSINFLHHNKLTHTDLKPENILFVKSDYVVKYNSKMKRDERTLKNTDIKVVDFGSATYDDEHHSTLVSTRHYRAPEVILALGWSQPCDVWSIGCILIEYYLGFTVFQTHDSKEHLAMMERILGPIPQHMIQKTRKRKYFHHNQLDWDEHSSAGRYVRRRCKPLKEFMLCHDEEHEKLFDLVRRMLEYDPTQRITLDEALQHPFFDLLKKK
# Summary of the method: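 Inhibition of ADP formation by 6.25 nM Clk4 is measured using 1 uM ATP and 100 uM RS repeat peptide over one hour. Produced ADP displaces a fluorescent tracer from antibody, lowering polarization.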
# [10] = target: 3',5'-cyclic-AMP phosphodiesterase 4B (Homo sapiens) (UniProt Q07343); experiment: qHTS Assay for Inhibitors of PDE-IV (AID 607; active means well fitted activation curve with a large enough effect in the main read-out, with a control signal flat, not every such curve was filed as active)
# 3',5'-cyclic-AMP phosphodiesterase 4B (Homo sapiens), sequence (Q07343 whole entry, looked up): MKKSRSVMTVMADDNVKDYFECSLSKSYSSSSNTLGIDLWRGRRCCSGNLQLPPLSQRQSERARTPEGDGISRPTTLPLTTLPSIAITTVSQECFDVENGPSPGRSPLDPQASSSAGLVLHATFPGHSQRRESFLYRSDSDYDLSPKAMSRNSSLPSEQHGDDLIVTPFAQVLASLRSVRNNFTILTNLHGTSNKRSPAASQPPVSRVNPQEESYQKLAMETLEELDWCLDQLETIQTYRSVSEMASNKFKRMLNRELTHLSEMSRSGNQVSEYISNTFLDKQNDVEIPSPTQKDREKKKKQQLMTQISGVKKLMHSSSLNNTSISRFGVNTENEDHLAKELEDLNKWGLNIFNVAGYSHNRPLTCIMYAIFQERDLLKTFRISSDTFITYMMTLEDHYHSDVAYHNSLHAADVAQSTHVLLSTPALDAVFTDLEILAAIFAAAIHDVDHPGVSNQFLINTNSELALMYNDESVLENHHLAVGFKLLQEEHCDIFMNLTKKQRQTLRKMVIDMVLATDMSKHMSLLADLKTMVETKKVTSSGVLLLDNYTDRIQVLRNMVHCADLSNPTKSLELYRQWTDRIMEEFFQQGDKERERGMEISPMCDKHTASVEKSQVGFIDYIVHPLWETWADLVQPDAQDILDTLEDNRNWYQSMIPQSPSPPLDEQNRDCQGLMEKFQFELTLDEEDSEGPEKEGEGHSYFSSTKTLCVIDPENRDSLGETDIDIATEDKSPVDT
# Summary of the method: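 HEK293 ACTOne cells with CNG channel (1000/well), endogenous PDE4; membrane potential dye, compounds up to 22.9 uM final. Fluorescence Ex 535/Em 590; RO 20-1724 (100 uM final) as reference.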
# [11] = target: Cytochrome P450 2C19 (Homo sapiens) (UniProt P33261); experiment: qHTS Assay for Inhibitors and Substrates of Cytochrome P450 2C19 (AID 899); further: nearly all actives have a fitted effect of over 60% in size
# Cytochrome P450 2C19 (Homo sapiens), sequence (P33261 whole entry, looked up): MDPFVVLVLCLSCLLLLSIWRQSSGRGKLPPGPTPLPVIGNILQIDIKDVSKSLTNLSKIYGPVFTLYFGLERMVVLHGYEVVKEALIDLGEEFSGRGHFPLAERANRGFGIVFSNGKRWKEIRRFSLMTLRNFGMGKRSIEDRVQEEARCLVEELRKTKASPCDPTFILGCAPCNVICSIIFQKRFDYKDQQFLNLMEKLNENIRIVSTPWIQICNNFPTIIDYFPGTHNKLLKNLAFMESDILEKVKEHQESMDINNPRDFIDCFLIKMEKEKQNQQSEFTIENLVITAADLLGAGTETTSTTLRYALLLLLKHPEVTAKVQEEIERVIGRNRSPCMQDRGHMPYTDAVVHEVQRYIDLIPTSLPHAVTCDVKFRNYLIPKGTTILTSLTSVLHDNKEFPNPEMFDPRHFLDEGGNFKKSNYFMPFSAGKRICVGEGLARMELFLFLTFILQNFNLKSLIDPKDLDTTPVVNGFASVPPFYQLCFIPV
# Summary of the method: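 In 50mM KPO4, the reaction held 5nM enzyme and KM-level (10uM) Luciferin-H EGE; it ran 60 min at 37C after NADPH regeneration and a 10 min compound preincubation. Luminescence values were scaled to 57uM ketoconazole as complete inhibition.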
# [12] = Cell Viability - BJ (AID 421; calls by dose curve;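 further: potency means the concentration at half of the fitted maximal effect; cells exposed to compound for 40 hours at 37 °C before readout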); details: BJ fibroblast viability, qHTS
# Summary of the method: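 Normal human BJ foreskin fibroblasts, 1500/well in complete medium, treated 40 hr at 37 °C. Cellular ATP by CellTiter-Glo luminescence; normalized to DMSO and 100 uM tamoxifen, AC50 from Hill fit.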
# [13] = qHTS Assay for Identification of Small Molecule Inducers of Hypoxia Response (AID 2120; active means well fitted curve in the direction sought with a large enough effect in the signal ratio, with a control signal flat, not every such curve was filed as active; the % refers to the signal ratio)
# Summary of the method: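 HRE-bla ME-180 cells in Opti-MEM with 0.5% dialyzed FBS, pre-plated 4-5 h, then compound titration for 17 h at 37 degrees Celsius. CCF4 loaded 2.5 h at room temperature; 460/530 nm ratio gave %Activity and AC50 for induction.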
# [14] = qHTS assay for small molecule antagonists of retinoid X receptor alpha signaling (AID 588546); details: HEK293T RXRa-UAS-bla, beta-lactamase ratio, antagonist mode; measured here: W530 green channel, cytotoxicity proxy;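 further: cells stimulated with 9-cis-retinoic acid as agonist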
# Summary of the method: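 Beta-lactamase reporter inhibition, read as CCF4 fluorescence ratio (ex 405, em 460/530 nm) after 2 h at RT. HEK293T UAS-bla cells, 2500/well, were stimulated with 9-cis-RA at 500 or 100 nM final alongside test compound for 18 h at 37 C.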
# [15] = qHTS assay for environmental chemicals that activate the Aryl hydrocarbon Receptor (AhR) signaling pathway (AID 651777); details: 1A2-DRE human hepatoma cells, luciferase, 24 h; activation: stronger effect = higher value; further: nearly all actives have a fitted effect of over 15% in size
# Summary of the method: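 Luminescence read-out: One-Glo added for 30 min at RT after 24 hr compound treatment (37 C, 5% CO2) of human hepatoma cells expressing a DRE/CYP1A2 promoter–luciferase reporter; increased signal indicates AhR activation.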
# [16] = target: Peroxisome proliferator-activated receptor alpha (Homo sapiens) (UniProt Q07869); experiment: qHTS assay for small molecule agonists of the peroxisome proliferator-activated receptor alpha (PPARalpha) signaling pathway (AID 651778); details: PathHunter PPARalpha complementation, chemiluminescence, 6 h; max response: stronger effect = higher value
# Peroxisome proliferator-activated receptor alpha (Homo sapiens), sequence (Q07869 whole entry, looked up): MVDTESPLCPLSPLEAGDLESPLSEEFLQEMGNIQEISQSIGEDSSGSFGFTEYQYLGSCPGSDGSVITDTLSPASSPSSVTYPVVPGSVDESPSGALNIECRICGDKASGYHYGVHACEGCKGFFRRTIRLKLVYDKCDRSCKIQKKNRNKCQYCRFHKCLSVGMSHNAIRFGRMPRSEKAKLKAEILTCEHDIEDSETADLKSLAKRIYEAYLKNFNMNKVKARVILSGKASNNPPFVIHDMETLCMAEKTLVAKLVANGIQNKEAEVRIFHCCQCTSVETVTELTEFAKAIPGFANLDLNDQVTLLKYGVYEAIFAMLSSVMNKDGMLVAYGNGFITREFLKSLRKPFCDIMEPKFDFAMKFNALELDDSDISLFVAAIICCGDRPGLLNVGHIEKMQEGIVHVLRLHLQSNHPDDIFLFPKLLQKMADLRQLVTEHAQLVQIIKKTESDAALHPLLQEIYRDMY
# Summary of the method: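 Cells plated at 2,000/well and held overnight at 37 C, 5% CO2, then compound added by pin tool for 6 hr; after PathHunter detection reagent and 60 min at room temperature, chemiluminescence from enzyme complementation was read.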
# [17] = qHTS assay for small molecule agonists of the antioxidant response element (ARE) signaling pathway measured by Nrf2-dependant transcriptional activity - cell viability counter screen (AID 720653; active means well fitted curve in the direction sought with a large enough effect in the repeat runs; an effect the other way counts as inactive or inconclusive); details: ARE-bla HepG2 viability, CellTiter-Glo ATP luminescence, 16 h; max response: stronger effect = lower value
# Summary of the method: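 ARE-bla HepG2 cells (2,000/well) rested 5 hrs at 37C/5% CO2, then exposed to compounds in DMSO for 16 hrs. Viability was read in the same wells as intracellular ATP by luminescence, 30 min at room temperature after reagent addition.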
# [18] = qHTS assay for cell viability of HEK293 cells (AID 743288); details: ATP luminescence (CellTiter-Glo), 18 h; max response: stronger effect = lower value; further: nearly all actives have a fitted effect of over 50% in size
# Summary of the method: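 The Tox21 protocol used parental HEK293 cells treated for 18 h at 37 C with compounds delivered by pintool; ATP-coupled luminescence after 30 min at room temperature gave viability.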
# [19] = qHTS assay for cell viability of the p53RE-bla HCT-116 cell line (AID 743292); further: nearly all actives have a fitted effect of over 55% in size
# Summary of the method: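 Luminescent ATP quantitation (CellTiter-Glo) served as the viability read-out; reagent was added after 16 h compound exposure at 37 C and read after 30 min at room temperature. Cells: p53RE-bla HCT-116, 4,000 per well.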
smiles,measurement,setting,value
COc1ccc(S(=O)(=O)ON=C2C=C(C)C(=O)C(C)=C2)cc1,Potency,[1],inactive
Cc1ccc(N2CCN(C(=O)CCc3c(C)nc4c(c3C)c(=O)n(C)c(=O)n4C)CC2)c(C)c1,Potency,[1],inactive
CCNC(=NCCCC[C@H](NC(=O)[C@H](CC(C)C)NC(=O)[C@@H](CCCCN=C(NCC)NCC)NC(=O)[C@@H](Cc1ccc(O)cc1)NC(=O)[C@@H](CO)NC(=O)[C@H](Cc1cccnc1)NC(=O)[C@H](Cc1ccc(Cl)cc1)NC(=O)C(Cc1ccc2ccccc2c1)NC(C)=O)C(=O)N1CCCC1C(=O)N[C@H](C)C(N)=O)NCC (some centres not stated) (Ac-[ξ2Nal][Phe(4-Cl)][3Pal][dS][dY][d(hArg(Et2))]L[hArg(Et2)][ξP][dA]-NH2),Potency,[1],inactive
CCCCC/C=C/C/C=C/CCCCCCCC(=O)O,Potency,[1],inactive
CN(C)c1nc(-c2cccc(NS(C)(=O)=O)c2)nc2ccccc12,Potency,[2],> 11.4 µM (inactive)
same,"activity change, negative = inhibition",[3],11.2% (inactive)
same,Potency,[4],0.501 µM (active)
same,outcome,[5],inactive
same,Potency,[6],> 46 µM (inactive)
same,Potency,[7],6.31 µM (active)
same,outcome,[8],inactive
same,Potency,[9],inactive
C=C1C/C(=C\C=C2/CCC[C@]3(C)[C@@H]([C@H](C)/C=C/C(C)C(C)C)CC[C@@H]23)[C@@H](O)C[C@@H]1O (some centres not stated),Potency,[1],inactive
CNc1ncncc1-c1ccccc1CN(C)C,Potency,[2],> 11.4 µM (inactive)
same,"activity change, negative = inhibition",[3],7.24% (inactive)
same,outcome,[5],inactive
same,Potency,[6],> 46 µM (inactive)
same,Potency,[10],inactive
same,Potency,[11],inactive
same,Potency,[9],inactive
COc1ccc(Nc2cc(C)c3cc(NC(=O)c4cc(OC)cc(OC)c4)ccc3n2)cc1,Potency,[1],inactive
C=CCc1ccc(OC)c(OC)c1,Potency,[12],> 92 µM (inactive)
same,Potency,[7],inactive
same,outcome,[13],inactive
same,max response,[14],-6.05% and 0.363%
same,activation,[15],0.456% (inactive) and 0.0921% (inactive)
same,max response,[16],8.14% (inactive) and -0.977% (inactive)
same,max response,[17],-3.29% (inactive) and -7.51% (inactive)
same,max response,[18],3.16% (inactive) and -7.18% (inactive)
same,Potency,[19],inactive
CN1CCN(c2nc(-c3ccoc3)nc3ccccc23)CC1,Potency,[2],> 11.4 µM (inactive)
same,"activity change, negative = inhibition",[3],6.84% (inactive)
same,outcome,[5],inactive
same,Potency,[6],> 46 µM (inactive)
same,outcome,[8],inactive
same,Potency,[9],inactive
C/C=C(\C)C(=O)O,Potency,[1],inactive
